Inconclusive results are not listed. Entries that show only a call come without a potency. Activity calls are given as the source filed them. The call rests on the fitted dose curve; in most records, active means well fitted inhibition curve with a large enough effect; inconclusive means small, poorly fitted or top-dose-only effect; inactive means no such curve, though single readings can be large or run the other way.
Potency means the concentration at half of the fitted maximal effect.

The nature of this assay: S16 Schwann cell PMP22 intronic element firefly luciferase assay (AID 624032). Further: nearly all actives have a fitted effect of over 30% in size. The settings on record: S16 rat Schwann cells, PMP22 element FLuc, 24 h; series mostly up to 57.5 µM. The method, boiled down: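 Rat S16 Schwann cells stably carrying a PMP22 intronic element-driven Fluc reporter were seeded overnight, then exposed to compounds for 24 h at 37 °C. Luminescence was normalized to PTC124 (positive control) and DMSO (0% activity).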
As to `O[C@H]1[C@H]2[C@H](O)CCCN2C[C@H]1O`, the Potency result is “inactive”.
Next, `NCC(O)c1cccc(O)c1` (stereo not drawn): “inactive”.
The result for `C[N+]1(C)CCCCC1COC(=O)C(O)(c1ccccc1)c1ccccc1` (stereo not drawn) reads “inactive”; that for `C[C@H]1CC[C@@H]2[C@@H](C)[C@H]3[C@H](C[C@H]4[C@@H]5CC=C6CC(O[C@@H]7O[C@H](CO)[C@H](O)[C@H](O[C@@H]8O[C@H](CO)[C@@H](O)[C@H](O)[C@H]8O)[C@H]7O[C@H]7O[C@@H](C)[C@H](O)[C@@H](O)[C@H]7O)CC[C@]6(C)[C@H]5CC[C@]34C)N2C1` (stereo partly drawn), 28.7 µM (active).
On to `O=P(O)(O)C(Cl)(Cl)P(=O)(O)O`, for which the Potency result was “inactive”.
In the case of `C[CH2][Hg][S]c1ccccc1C(=O)O`, the Potency is 0.721 µM (active).
The result for `Clc1ccc(Cl)cc1` reads “inactive”; that for `CN1[C@@H]2CC[C@H]1CC(OC1c3ccccc3CCc3ccccc31)C2` (stereo partly drawn), “inactive”.
The result for `S=C(S)N1CCNCC1` reads “inactive”.
On to `O=C(OCCN1CCCCC1)C(O)(c1ccccc1)c1ccccc1`, for which the Potency result was “inactive”.
Next, `CCC1(CC)C(=O)NC(=O)N(C)C1=O`: “inactive”.
Take `CCCC(C)C1(CC)C(=O)NC(=O)NC1=O` (stereo not drawn): the Potency result is “inactive”.
As for `CNC(=O)Oc1ccccc1C(=O)Nc1ccccc1`, the Potency result is “inactive”.
Next, `O=[N+]([O-])c1cc(I)c(O)c(I)c1`: “inactive”.
In the case of `C/C(=C\c1csc(C)n1)[C@@H]1C[C@@H]2O[C@]2(C)CCC[C@H](C)[C@H](O)[C@@H](C)C(=O)C(C)(C)[C@@H](O)CC(=O)O1`, the Potency was 0.0573 µM (active).
Next, `N#CC1(N2CCCCC2)CCCCC1`: “inactive”; `O=C1CN(O)C(c2ccccc2)=c2cc(Cl)ccc2=N1`: “inactive”.
With `CCC1(c2ccccc2)C(=O)NC(=O)NC1=O`, the Potency result was “inactive”.
Turning to `CCOc1ccc2c3c1O[C@H]1[C@@H](O)C=C[C@H]4[C@@H](C2)N(C)CC[C@@]341`, the Potency was 16.1 µM (active).
Next, `CC(=O)OO`: “inactive”.
As for `c1ccc2sc(SNC3CCCCC3)nc2c1`, the Potency entry is “inactive”.
The result for `O=CC=O` reads “inactive”.
For the molecule `CCCC(C)(COC(N)=O)COC(=O)NC1CC1` (stereo not drawn), the Potency entry is “inactive”.
Next, `C#CC(C)(O)CC` (stereo not drawn): “inactive”; `CCC1(c2ccccc2)C(=O)NC(=O)N(C)C1=O` (stereo not drawn): “inactive”.
The result for `CC(C)(O)C1C2OC(=O)C1C1(O)CC3OC34C(=O)OC2C14C` (stereo not drawn) reads “inactive”.
The result for `C=CCN1CC[C@]23c4c5ccc(O)c4O[C@H]2[C@@H](O)C=C[C@H]3[C@H]1C5` reads “inactive”; that for `COC1=CC=C2[C@H]3Cc4ccc(OC)c5c4[C@@]2(CCN3C)[C@H]1O5`, “inactive”.
On to `CC(Cc1ccccc1)NC=O` (stereo not drawn), for which the Potency entry was “inactive”.
Next, `CCCCNCC(O)c1ccc(O)cc1` (stereo not drawn): 1.81 µM (active); `C=CCC1(C(C)CCC)C(=O)N=C(S)NC1=O` (stereo not drawn): “inactive”.
The result for `Oc1cccc[c]1[Hg][Cl]` reads 0.642 µM (active); that for `CC1CCC(C(C)C)C(OC(=O)c2ccccc2N)C1` (stereo not drawn), “inactive”; that for `c1csc(C2(N3CCCCC3)CCCCC2)c1`, “inactive”.
The result for `[N-]=[N+]=CC(=O)OCC(N)C(=O)O` (stereo not drawn) reads “inactive”; that for `F/C(COc1ccc2c(c1)[nH]c1ccccc12)=C1/CN2CCC1CC2`, “inactive”; that for `CN1c2ccccc2C(NCCCCCCC(=O)O)c2ccc(Cl)cc2S1(=O)=O` (stereo not drawn), “inactive”.
On to `CNC1(c2ccccc2Cl)CCCCC1=O` (stereo not drawn), for which the Potency result was “inactive”.

Values taken from PubChem BioAssay (NCATS).
